The record followed here is PubChem BioAssay AID686971 (National Center for Advancing Translational Sciences (NCATS), 2013).

Hit rate of the full screen: of about 360,000 compounds, about 7,500 (2.1%) were called active. Not shown: some 8% with an inconclusive outcome. Calls come from the whole dose curve; as a rule, active = well fitted cell-killing curve with a large enough effect; inconclusive = small, poorly fitted or top-dose-only effect, or effect the other way, or another doubt; inactive = no such curve, though single readings can be large or run the other way. The entries come from a sample that favours actives as a whole. A call without a number means that no potency is given here.
Potency is the fitted concentration of half-maximal effect.

The assay can be described thus: qHTS for induction of synthetic lethality in tumor cells producing 2HG: qHTS for the HT-1080-IDH1KD cell line. The following applies: HT-1080 IDH1 knockdown viability, ATP luminescence, 48 h; series mostly up to 46.1 µM. The method, boiled down:
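Knockdown cells (IDH1KD HT-1080) received compounds 2 h after plating at 750 cells/well and were kept 48 h at 37 °C in 5% FBS RPMI. A CellTiter-Glo luminescence read gave % activity for curve fitting.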
In the case of `CC(=O)Nc1cccc(-c2cc3nc(NCc4cccnc4)n(C)c(=O)c3s2)c1`, the Potency entry is “inactive”. For the molecule `COc1ccc(S(=O)(=O)N2CCC(C(=O)NCc3ccco3)CC2)cc1C`, the Potency entry is “inactive”. For the molecule `O=S1(=O)CCN(C2CCCCCCCCCCC2)CC1`, the Potency result is “inactive”. Turning to `CN(Cc1ccccc1)CC(O)COc1ccc(CNCc2cc3ccccc3s2)cc1` (stereo not given), the Potency is 20.6 µM (active). The entry for `O=C(COC(=O)c1cccc(Cl)c1Cl)NC1CCCCCC1` is “inactive”. On to `CCNC(=O)C1(C)CCN(Cc2ccc(C(=O)OCC)o2)C1` (stereo not given), for which the Potency result is “inactive”.

In the case of `COCCNc1nc(NCc2ccc(NC(C)=O)cc2)c2sccc2n1`, the Potency result was “inactive”. As to `COc1ccc(-n2cc(CN(C)Cc3n[nH]c(=O)[nH]3)c(-c3cccc(F)c3)n2)cc1`, the Potency result was “inactive”. `O=C(COC(=O)c1ccccc1O)NCc1ccco1`: the Potency entry is “inactive”. The figure for `CC(C)Nc1nc(NCCOc2ccccc2Cl)c2sccc2n1` is 16.4 µM (active).

Consider `Cc1cc(Br)cn2c(Cc3ccccc3C(F)(F)F)c(-c3ccc(Cl)cc3)nc12`, for which the Potency entry is “inactive”. Turning to `Cc1ccccc1C(=O)Nc1ccc(N2CCCCCC2)cc1`, the Potency is 14.6 µM (active).

Consider `O=C(CSc1ccc(Cl)cc1)NC1CC1`, for which the Potency result was “inactive”. The value for `COc1ccc(-c2cc(C(=O)N/N=C/c3cccnc3)c3ccccc3n2)c(OC)c1` was “inactive”. The value for `COc1cccc(C(O)c2nc(-c3ccc(C)c(C)c3)cs2)c1` (stereo not given) was “inactive”. In the case of `C[C@H](CO)N1C[C@H](C)[C@@H](CN(C)C(=O)c2cnccn2)Oc2ncc(Br)cc2C1=O`, the Potency result was “inactive”. In the case of `Cc1ccc(C)c(NC(=S)NNC(=O)c2csc(C)c2)c1`, the Potency entry is “inactive”. As for `CC(=O)NC1=NN(C(C)=O)C(C)(CCS(=O)(=O)c2ccc(Cl)c(Cl)c2)S1` (stereo not given), the Potency entry is “inactive”. For the molecule `CNC(=O)C1CN(C(=O)c2cccc(S(=O)(=O)N3CCc4ccccc43)c2)c2ccccc2O1` (stereo not given), the Potency entry is “inactive”. Regarding `N#Cc1ccc(-c2ccc3nccn3c2)cc1`, the Potency result is “inactive”. Turning to `CCCNC(=O)C1(C)CCN1C(=O)C1(c2ccccc2)CC1` (stereo not given), the Potency entry is “inactive”. With `O=C(OC12CC3CC(CC(C3)C1)C2)c1ccc(NCc2cc(O)ccc2O)cc1`, the Potency is 23.1 µM (active). Take `COc1cccc2c1C(=O)c1c(O)c3c(c(O)c1C2=O)CC(O)(C(C)=NNC(=O)c1ccc(Cl)c(Cl)c1)CC3OC1CC(N)C(O)C(C)O1` (stereo not given): the Potency is 1.16 µM (active). As for `COc1ccc(NC(=O)C2(C)Cc3c(-c4ccc(C(N)=O)cc4)ccnc3O2)cc1` (stereo not given), the Potency result is “inactive”. As to `O=C(Nc1nnc(-c2ccco2)o1)c1ccc(S(=O)(=O)N2CCOCC2)cc1`, the Potency entry was “inactive”.

Take `O=[N+]([O-])c1c(NCCO)cc(Sc2nc3ccccc3s2)c2nonc12`: the Potency is 3.16 µM (active). For the molecule `O=S1(=O)CC(N2CCSCC2)CN1Cc1cn(Cc2cccc(Cl)c2)nn1` (stereo not given), the Potency result is “inactive”.

As to `O=C1c2ccccc2-c2ccccc2NC1O` (stereo not given), the Potency result is “inactive”.

As for `COC(=O)Cc1ccc(OC2(C)CCN(Cc3ccc4c(c3)OCCO4)C2)cc1` (stereo not given), the Potency result was “inactive”. For the molecule `Cc1noc(C)c1-c1ccc(C(=O)NCc2ccncc2)c2occc12`, the Potency entry is “inactive”.

Consider `CCc1nc2ccc(C(=O)N3CCN(S(=O)(=O)CC)CC3)cn2c1N(C=O)CCC(C)C`, for which the Potency result was “inactive”.

Consider `Cc1cc2c3ccccc3[nH]c(=O)n2n1`, for which the Potency result is “inactive”. The entry for `COc1ccc(C)cc1S(=O)(=O)N1CCN(S(=O)(=O)c2cc(C(=O)O)ccc2C)CC1` is “inactive”; for `O=C(Nc1ccc(Br)cn1)c1ccc([N+](=O)[O-])o1` it is 10.3 µM (active). The entry for `CC1(C(=O)NS(=O)(=O)c2ccc(Cl)cc2)CCN1C(=O)CC1CCCC1` (stereo not given) is “inactive”. The value for `COC(=O)[C@]12CCCCC=C1N(CCC1=CCCCC1)C(=O)[C@H](CC(=O)N1CCSCC1)C2` was “inactive”. As to `CCNC(=O)C1(C)CCCN(C(=O)c2ccc3ccccc3n2)C1` (stereo not given), the Potency result is “inactive”. With `COc1ccc(-c2csc(Nc3cccc(C)n3)n2)cc1OC`, the Potency result was “inactive”. The entry for `COc1ccc(Nc2cc(Sc3ccc(OC)cc3)ncn2)cc1` is “inactive”. `CCCCNC(=O)C[C@@H]1C[C@@]2(C(=O)OC)CC(C)(C)CC=C2N(Cc2ccco2)C1=O`: the Potency result was “inactive”.

For `O=C(CN1CCCCCC1)N1c2ccccc2Sc2ccc(C(F)(F)F)cc21`, the Potency is 11.2 µM (active). `COc1cc(C#Cc2ccc3cc(CCCO)oc(=O)c3c2)cc(OC)c1`: the Potency was 2.06 µM (active). The value for `NS(=O)(=O)c1ccc(CCNc2nc(C(F)(F)F)nc3ccccc23)cc1` was “inactive”; that for `COc1ccc(-c2n[nH]c(C)c2-c2ccc(OC)c(OC)c2)c(O)c1` was 18.4 µM (active); that for `Cc1ccc([C@H]2C[C@H](O)[C@@H](n3cc(COC(=O)c4ccccc4)nn3)CN2C(=O)C2CCCCC2)cc1` was “inactive”. Take `COc1ccc(CCn2c3c(c(=O)[nH]c2=S)CN(C(C)C)CN3)cc1OC`: the Potency entry is “inactive”. Consider `CC1=C(C(=O)N2CCOCC2)CC(CC(=O)NCCCN(C)C)C(=O)N1Cc1ccc(C(C)(C)C)cc1` (stereo not given), for which the Potency result was “inactive”. For the molecule `Nc1nc(NCC2CCCO2)nc(Nc2ccccc2F)c1[N+](=O)[O-]` (stereo not given), the Potency entry is “inactive”. Turning to `CSc1nc(N(C)NC(=O)c2cccc(C)c2)c2ccccc2n1`, the Potency is 0.0461 µM (active).

As for `OCCCNc1nccc(-c2cc(Nc3cccc(Cl)c3)ncn2)n1`, the Potency result is “inactive”. For `CCNC(=O)c1ccc(OCC(=O)Nc2ccc(F)cc2)c(OC)c1`, the Potency entry was “inactive”. The entry for `COc1ccc(C(=O)C(OP(=O)(OC)OC)c2ccccc2OC)cc1` (stereo not given) is “inactive”. The entry for `CN(C)c1cccc(NC(=O)c2ccc(-c3ccc(F)c(F)c3)c3ccoc23)c1` is “inactive”; for `Cc1ccc(S(=O)(=O)NN=C2CC(C)(C)CC(=O)C2(C)C)cc1` it is “inactive”; for `Cc1cccc2nc(CSc3nc4[nH]ncc4c(=O)n3-c3cccc(Cl)c3)cc(=O)n12` it is “inactive”. Turning to `COc1ccc2sc(-c3ccc(N(C)C)cc3)c(-c3ccc4cc[nH]c4c3)c2c1`, the Potency entry is “inactive”. For the molecule `Cc1ccc(N(Cc2cc3ccccc3[nH]c2=O)C(=O)c2cccs2)cc1`, the Potency entry was “inactive”. The value for `CCN(CC(=O)Nc1ccc(NC(C)=O)cc1)C(=O)C1CC(=O)N(c2ccc3c(c2)OCCO3)C1` (stereo not given) was “inactive”; that for `Cc1ccc(Oc2ccc3c(c2)C(=O)N(c2cccc4cccnc24)C3=O)cc1` was “inactive”. The value for `Cc1ccc(NC(=S)N(CCN2CCCCC2)Cc2ccco2)cc1C` was “inactive”; that for `O=C(NC(c1ccc(-c2ccccc2)cc1)c1cnccn1)C1CCN(CCOc2ccc(Cl)cc2Cl)CC1` (stereo not given) was 14.6 µM (active); that for `Cc1ccccc1NC(=O)NCC1CCN(Cc2cccc(Cl)c2)CC1` was “inactive”. On to `COc1cc(C(O)c2nc(-c3cnn(C)c3)cs2)ccc1F` (stereo not given), for which the Potency entry is “inactive”. As to `Cc1cc(=O)oc2cc(OCC3CC(c4ccccc4Cl)=NO3)ccc12` (stereo not given), the Potency is 0.447 µM (active). In the case of `COc1ccc(/C=C(\NC(=O)c2ccc(OC)c(OC)c2)C(=O)NCCc2c[nH]c3ccccc23)cc1`, the Potency entry was “inactive”.
